In the library only some 21% were active in any assay of this set; here they are far more common.
DRD3 agonist: D3 dopamine receptor (human) agonism | actives 0.58% (n = 410,000) | D3R DiscoveRx beta-arrestin cells, luminescence, 90 min | max activation, %; in the data active = max activation above about 30%
Target sequence (P35462 whole entry, looked up): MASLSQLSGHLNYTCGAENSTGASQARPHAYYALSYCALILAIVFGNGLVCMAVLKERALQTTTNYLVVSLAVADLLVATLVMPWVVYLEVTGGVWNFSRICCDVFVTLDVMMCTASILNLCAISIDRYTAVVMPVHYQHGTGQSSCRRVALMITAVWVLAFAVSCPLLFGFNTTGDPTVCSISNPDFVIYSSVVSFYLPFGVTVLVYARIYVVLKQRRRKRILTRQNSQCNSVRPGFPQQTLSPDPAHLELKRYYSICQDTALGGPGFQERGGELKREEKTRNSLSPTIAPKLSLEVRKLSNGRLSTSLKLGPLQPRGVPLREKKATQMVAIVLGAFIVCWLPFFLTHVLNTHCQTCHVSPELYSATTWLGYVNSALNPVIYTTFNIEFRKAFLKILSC
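Agonist mode: compounds and dopamine controls were applied to plated cells for 90 min at 37 degrees C after an overnight attachment at 1500 cells/well. Luminescent read-out followed 30 - 60 minutes at room temperature with DiscoveRx detection reagent.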
IL-1B inflam inh: blocks inflammasome-driven IL-1 beta release. activity change, % at 57.5 µM. actives 4.7% (n = 360,000). THP-1 LPS/ATP IL-1B secretion, AlphaLISA, 16 h; active compounds read low; in the data active = activity change below about -50%; inconclusive = mostly about -30% to -49%
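Secreted IL-1B measured by AlphaLISA bead assay after 16 h compound exposure of THP-1 cells; compounds (final up to 57.5 uM) added 1 h before LPS (250 ng/mL) and ATP (1.25 mM) stimulation; lower signal means less secretion.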
ClpP mod: qHTS Assay for Activators of ClpP; ATP-dependent Clp protease proteolytic subunit (Bacillus subtilis (strain 168)), P80244; purified B. subtilis ClpP, FRET peptide cleavage, 20 min; Potency, µM (highest dose often 57.5 µM); actives 1.9% (n = 340,000); AID 651965, 2013; active = well fitted falling curve with a large enough effect; inconclusive = small, poorly fitted or top-dose-only effect; inactive = no such curve, though single readings can be large or run the other way; note: the source files actives as falling curves though it sought activators and does not explain the sign; nearly all actives have a fitted effect of over 65% in size
Target sequence (P80244 whole entry, looked up): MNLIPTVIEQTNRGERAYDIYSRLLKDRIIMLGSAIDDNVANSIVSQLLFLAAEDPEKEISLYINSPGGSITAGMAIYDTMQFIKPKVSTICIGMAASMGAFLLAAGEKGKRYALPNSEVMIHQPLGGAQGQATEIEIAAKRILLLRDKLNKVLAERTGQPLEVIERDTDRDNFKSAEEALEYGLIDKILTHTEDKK
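Buffer: 100 mM Tris/HCl pH8, 100 mM KCl, 0.05% low protease BSA, 2.5% glycerol, 0.01% Tween-20. ClpP 10 microg/mL final; 20 min RT; delta FRET normalized to ADEP and DMSO controls.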
DT40 TDP1 no CPT: qHTS for Inhibitors of human tyrosyl-DNA phosphodiesterase 1 (TDP1): qHTS in cells in absence of CPT. DT40 Tdp1-/- hTDP1 cells, no CPT, ATP luminescence, 48 h. Potency, µM (series often up to 46.2 µM), usual class: inhibitors. actives 15% (n = 420,000). AID 686978, 2013; note: nearly all actives have a fitted effect of over 55% in size
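No-CPT arm: Tdp1-/-;hTDP1 DT40 cells (400/well) plus compounds, incubated ≥48 hr at 37 °C. Readout CellTiter-Glo luminescence.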
D3 antag: blocks the human D3 dopamine receptor | P35462 | actives 2.5% (n = 360,000) | D3R cells, DiscoveRx beta-arrestin luminescence, antagonist mode; active compounds read low | max response, negative = inhibition, %; in the data active = max response below about -50%; inconclusive = no clear call, values can overlap the other calls
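Cells plated overnight at 1500 cells/well, then exposed to library compounds with dopamine controls for 90 minutes at 37 degrees C. DiscoveRx reagent added for 30–60 minutes at room temperature; luminescence read, quantitative HTS format.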
DT40 TDP1 CPT: growth inhibition of DT40 Tdp1-/-;hTDP1 cells with camptothecin (screen for TDP1 inhibitors); AID 686979; chicken DT40 Tdp1-/-;hTDP1 cells + 20 nM CPT, ATP luminescence, 48 h; Potency, µM (highest dose often 46.2 µM), most hits filed as inhibitors; actives 12% (n = 420,000); note: nearly all actives have a fitted effect of over 55% in size
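Chicken DT40 Tdp1-/- cells complemented with human TDP1, 400 cells/well, exposed to compounds plus 20 nM camptothecin for at least 48 h at 37 C; viability read as ATP content by CellTiter-Glo luminescence.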
Large screens that a line does not name were inactive. Unless noted, calls come from the whole dose curve; as a rule, active = well fitted inhibition curve with a large enough effect; inconclusive = small, poorly fitted or top-dose-only effect; inactive = flat fitted curve, though single readings scatter.

Cc1ccc(C(=O)OCC(=O)Nc2ccc(N3CCOCC3)cc2)cc1	ClpP mod 32µM
CS(=O)(=O)c1cccc(C(=O)Nc2ccc3c(c2)OCCCO3)c1	none
Cn1c2c(c3cnc4cc(Cl)ccc4c31)CN(Cc1ccc(Cl)cc1)CC2	ClpP mod inconclusive, DT40 TDP1 no CPT 7.1µM, DT40 TDP1 CPT 7.9µM (no result: DRD3 agonist, IL-1B inflam inh, D3 antag)
CC(C)(C)c1ccc(-n2ncc3c2CCCC3NC(=O)c2csnn2)cc1 (centres undefined)	DT40 TDP1 no CPT 12µM, DT40 TDP1 CPT inconclusive
CCOc1cccc2sc(N(CCCN(C)C)C(=O)c3ccc(S(=O)(=O)N(CC)Cc4ccccc4)cc3)nc12	IL-1B inflam inh -90, DT40 TDP1 no CPT inconclusive, DT40 TDP1 CPT inconclusive
CCN1CCN(c2ncc3c(n2)CC(c2cc(OC)c(OC)c(OC)c2)CC3=O)CC1 (centres undefined)	DT40 TDP1 no CPT 3.26µM, DT40 TDP1 CPT 4.61µM
CN1CCCN(C(=O)c2cc(-c3cccc4ccccc34)nc3ccccc23)CC1	IL-1B inflam inh -62.6, DT40 TDP1 no CPT 20.6µM, DT40 TDP1 CPT 16.4µM (no result: ClpP mod)
COCOCCn1cc(CN2CCS(=O)(=O)N(Cc3ccc(-c4ccc(F)cc4)cc3)C(CC(C)C)C2=O)nn1 (centres undefined)	DT40 TDP1 no CPT 15µM, DT40 TDP1 CPT 26µM
O=C(Nc1ccccc1N1CCOCC1)C1=NN(c2ccccc2)C(=O)CC1	ClpP mod inconclusive, DT40 TDP1 no CPT inconclusive, D3 antag -52
O=C(Nc1cccs1)OCCN1CCN(Cc2ccccc2)CCC1=O	D3 antag inconclusive
Cc1ccc(C)c(NC(=O)C(Cc2ccccc2)N2Cc3ccccc3C2=O)c1 (centres undefined)	DT40 TDP1 no CPT inconclusive, DT40 TDP1 CPT inconclusive (no result: IL-1B inflam inh, D3 antag)
Cc1nc2nncn2c(NCc2ccc(F)cc2)c1C	DT40 TDP1 no CPT 4.1µM, DT40 TDP1 CPT 5.2µM (no result: IL-1B inflam inh, D3 antag)
O=C(COc1ccc(F)cc1)Nc1ccc2nc(SCC(=O)N3CCc4ccccc43)sc2c1	DT40 TDP1 no CPT 2.59µM, DT40 TDP1 CPT 2.59µM (no result: IL-1B inflam inh, D3 antag)
Cc1ccc2c(c1)C(=O)C(=O)N2Cc1ccc(C(F)(F)F)cc1	DT40 TDP1 no CPT 1.03µM, D3 antag -50.8, DT40 TDP1 CPT 0.92µM
CN(C)CCCN(C(=O)c1ccc2c(c1)CCCC2)c1nc2ccc(Cl)cc2s1	IL-1B inflam inh -123, DT40 TDP1 no CPT 15µM, D3 antag -88, DT40 TDP1 CPT 15µM
COc1ccccc1N(C(=O)c1cncc(Br)c1)c1nc(-c2ccc(C)cc2)cs1	DT40 TDP1 no CPT 18µM, DT40 TDP1 CPT 21µM
Cc1ccc(NC(=O)C2(C)CCN2C(=O)CCC2CCCC2)cc1C (centres undefined)	DT40 TDP1 no CPT inconclusive, DT40 TDP1 CPT inconclusive
CC(CC(=O)O)CC(=O)Nc1nncs1 (centres undefined)	none (no result: ClpP mod)
O=[N+]([O-])c1nn(-c2ccc(Cl)cc2)n(O)c1=NCc1cccnc1	DT40 TDP1 no CPT 10µM, DT40 TDP1 CPT 8.2µM
O=C(O)c1ccc(N/N=C/C=C/c2ccccc2[N+](=O)[O-])cc1	DT40 TDP1 no CPT inconclusive
CN(CCOc1ccccc1)C(=O)CNC(=O)c1ccc(C(C)(C)C)cc1	DT40 TDP1 no CPT inconclusive
COc1ccccc1CNC(=O)c1cnc2c(-c3ccccc3)c(C)nn2c1C	DT40 TDP1 no CPT inconclusive, DT40 TDP1 CPT inconclusive (no result: IL-1B inflam inh, D3 antag)
O=C(c1ccc(Cl)cc1)N1CCN(C(=O)C2CCCCC2)CC1	none (no result: ClpP mod)
COc1cccc(OCCNCc2ccccc2)c1	DT40 TDP1 no CPT 18µM, D3 antag -79, DT40 TDP1 CPT inconclusive
COC(=O)[C@@]1(Cc2ccc(OC)cc2)[C@H]2c3cc(C(=O)N(C)C)n(C[C@H](O)CO)c3C[C@H]2CN1C(=O)c1ccccc1	none
Cc1ccc(C)c(NC(=O)CC2Oc3ccccc3NC2=O)c1 (centres undefined)	none
CCc1nc2ccc(C(=O)NCCc3ccc(OC)cc3)cc2nc1CC	DT40 TDP1 no CPT inconclusive, DT40 TDP1 CPT inconclusive
O=[N+]([O-])c1nn(-c2cccc(Cl)c2)n(O)c1=NCc1cccnc1	DT40 TDP1 no CPT 13µM, DT40 TDP1 CPT 8.2µM
O=C(NC(=S)Nc1ccccn1)c1ccc(-c2ccccc2)cc1	DT40 TDP1 no CPT 18.4µM, D3 antag inconclusive, DT40 TDP1 CPT 20.6µM
Cc1ccc(NC(=O)c2sc3ncn(CC(=O)N4CCN(c5ccccn5)CC4)c(=O)c3c2C)cc1F	DT40 TDP1 CPT inconclusive
CC[C@]12c3[nH]c4cc(-c5ccco5)ccc4c3CCN1C(=O)[C@@H](CC(=O)NCCCOC)C[C@@H]2C(=O)N1CCN(C(=O)c2ccco2)CC1	DRD3 agonist 43.3, DT40 TDP1 no CPT inconclusive, DT40 TDP1 CPT inconclusive
COCCn1c(=O)c(-c2cc(F)cc(F)c2)nc2cnc(Oc3ccc(OC)cc3)nc21	DT40 TDP1 no CPT inconclusive (no result: DRD3 agonist, IL-1B inflam inh, ClpP mod, D3 antag)
Cc1cc2ncn(C(=O)c3cc(-c4ccccc4)nc4ccccc34)c2cc1C	ClpP mod 14.1µM
CC(CS(=O)(=O)c1ccc2c(c1)NC(=O)CS2)C(=O)N1CCN(c2cccc(Cl)c2)CC1 (centres undefined)	DT40 TDP1 no CPT inconclusive, DT40 TDP1 CPT 18µM
CCN(CC)c1ccc(/C=N/NC(=S)NCc2ccccc2)c(O)c1	ClpP mod inconclusive, DT40 TDP1 no CPT inconclusive, DT40 TDP1 CPT inconclusive
CCOc1ccccc1C(=O)OCC(=O)Nc1cccc(S(=O)(=O)N2CCCC2)c1	DT40 TDP1 no CPT 21µM, DT40 TDP1 CPT 21µM
CCN(CC)S(=O)(=O)c1ccc2c(c1)N(CC(=O)N1CCN(c3ccc(F)cc3)CC1)C(=O)CO2	DT40 TDP1 no CPT inconclusive, DT40 TDP1 CPT inconclusive (no result: IL-1B inflam inh, D3 antag)
Cc1nc2c(-c3ccccc3)c(C)nn2c(C)c1CCC(=O)NCc1ccco1	DT40 TDP1 no CPT inconclusive, DT40 TDP1 CPT inconclusive
COc1cc(NC(=O)C2CCN(C(=O)c3sc4nc[nH]c(=O)c4c3C)CC2)cc(OC)c1OC	none (no result: IL-1B inflam inh, D3 antag)
COc1cc(NC(=O)CCN2CCN(c3ccccc3F)CC2)cc(OC)c1	IL-1B inflam inh inconclusive, DT40 TDP1 CPT 29.1µM
Cc1ccc(C(=O)CCC(=O)OC(C)C(=O)NC2CCCCC2C)cc1 (centres undefined)	none
O=c1oc2c(O)c(O)cc3c(=O)oc4c(O)c(O)cc1c4c23	IL-1B inflam inh -51, DT40 TDP1 CPT inconclusive
CC1=Nc2cc(C(=O)NC3CCCC3)ccc2Sc2ccc(C)cc21	DT40 TDP1 no CPT 0.92µM, DT40 TDP1 CPT 1.16µM (no result: IL-1B inflam inh, D3 antag)
CN(C(=O)c1cccc(NC(=O)Cc2ccc(NC(=O)C3CCCN(C(=O)C4CCCC4)C3)cc2)c1)C1CC1 (centres undefined)	DT40 TDP1 no CPT inconclusive
COc1ccc(CN(C)C(=O)C(CCSC)NS(=O)(=O)c2ccc3c(c2)OCCO3)c(OC)c1OC (centres undefined)	DT40 TDP1 no CPT inconclusive, DT40 TDP1 CPT inconclusive
CCOc1ccc2nc(NCCNC(=O)C(C)C)c(C)cc2c1	ClpP mod 16µM, DT40 TDP1 no CPT inconclusive, DT40 TDP1 CPT inconclusive
COc1ccc(CCN2CCCC(CN(C)Cc3cc(OC)ccc3OC)C2)cc1 (centres undefined)	IL-1B inflam inh inconclusive, DT40 TDP1 no CPT inconclusive, DT40 TDP1 CPT inconclusive
COCOCCn1cc(CN2CCS(=O)(=O)N(Cc3ccc(-c4ccc(OC)cc4)cc3)C(C)C2=O)nn1 (centres undefined)	DT40 TDP1 no CPT 12µM, DT40 TDP1 CPT 21µM
